The record followed here is PubChem BioAssay (EPA / NIEHS).

Molecules are shown by their SMILES. Inconclusive results are not listed. Calls of active or inactive are those of the source. Rule for the calls: active = hit-call score of the fitted dose curve at least 0.9, where 1 is the maximum; inconclusive = response in the unintended direction; inactive = score below 0.9.

Retinoic acid receptor alpha (Homo sapiens), sequence (P10276 whole entry, looked up): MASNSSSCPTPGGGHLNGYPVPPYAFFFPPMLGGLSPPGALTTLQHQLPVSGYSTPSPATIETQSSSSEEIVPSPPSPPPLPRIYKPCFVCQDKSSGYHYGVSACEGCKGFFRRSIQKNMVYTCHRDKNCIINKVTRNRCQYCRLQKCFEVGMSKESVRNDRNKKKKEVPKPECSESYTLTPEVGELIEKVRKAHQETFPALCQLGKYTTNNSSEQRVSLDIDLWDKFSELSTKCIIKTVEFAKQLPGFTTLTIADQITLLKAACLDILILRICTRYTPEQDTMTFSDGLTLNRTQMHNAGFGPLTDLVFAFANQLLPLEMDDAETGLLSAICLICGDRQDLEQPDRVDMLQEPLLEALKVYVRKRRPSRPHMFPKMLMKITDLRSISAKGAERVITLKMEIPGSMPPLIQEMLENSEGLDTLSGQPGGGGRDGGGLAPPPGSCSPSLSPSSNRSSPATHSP

This assay has as its target Retinoic acid receptor alpha (Homo sapiens) (UniProt P10276). In words: NVS_NR_hRAR_Antagonist: NovaScreen (NVS) Nuclear Receptor Binding Assay for human Retinoic Acid Alpha Receptor Antagonism (RAR) (AID 2283358). Here is the method:
NVS_NR_hRAR_Antagonist is a biochemical, single-readout assay that uses extracted gene-proteins in a cell-free assay. Measurements were taken 2 hours after chemical dosing in a 384-well plate.NVS_NR_hRAR_Antagonist is one of one assay component(s) measured or calculated from the NVS_NR_hRAR_Antagonist assay. It is designed to make measurements of fluorescent resonance energy transfer, a form of binding reporter, as detected with fluorescent resonance energy transfer signals by Time-Resolved Fluorescence Resonance Energy Transfer (TR-FRET) technology.Data from the assay component NVS_NR_hRAR_Antagonist was analyzed into 1 assay endpoint. This assay endpoint, NVS_NR_hRAR_Antagonist, was analyzed in the positive analysis fitting direction relative to DMSO as the negative control and baseline of activity. Using a type of binding reporter, loss-of-signal activity can be used to understand changes in the binding as they relate to the gene RARA. Furthermore, this assay endpoint can be referred to as a primary readout, because the performed assay has only produced 1 assay endpoint. To generalize the intended target to other relatable targets, this assay endpoint is annotated to the nuclear receptor intended target family, where the subfamily is non-steroidal.
Binding assays used specific radioligands (tritiated, iodinated) with non-radioactive competitive displacement ligands in agonist or antagonist protocols (as indicated) and various reference compounds and inhibitors to titrate specific binding to receptors and transporters. Most enzyme assays (CYPs, kinases, phosphatases, proteases, HDACs) used recombinant protein and specific substrates (fluorescence mostly, some colorimetric and radioactive) and inhibitors, followed by a biochemical separation of substrate and product. All assays for the biochemical HTS were initially run in duplicate at a single concentration (10 uM for CYP450 assays and 25 uM for all others). […] Each assay was run with positive and negative controls, and concurrent controls on every plate. The follow-up (secondary) screen tested active chemical-pairs in concentration series, as well as a few additional assays not tested in the primary screen, some selected negative inactives, and several cases re-run in the concentration series for confirmatory purposes.
Take `COP(=S)(OC)Oc1nc(Cl)c(Cl)cc1Cl`: the result was inactive.
For `N#Cc1nn(-c2c(Cl)cc(C(F)(F)F)cc2Cl)c(N)c1S(=O)C(F)(F)F` (stereo not given) the value was “inactive”; for `CCON=C(CC)C1=C(O)CC(c2c(C)cc(C)cc2C)CC1=O` (stereo not given), “inactive”.
To `COc1ccc(C(c2ccc(OC)cc2)C(Cl)(Cl)Cl)cc1` belongs “inactive”.
For `CO/C=C(/C(=O)OC)c1ccccc1Oc1cc(Oc2ccccc2C#N)ncn1` the value was “inactive”; for `CCCCOC(=O)c1ccccc1C(=O)OCCCC`, “inactive”.
Regarding `CCCC1COC(Cn2cncn2)(c2ccc(Cl)cc2Cl)O1` (stereo not given), the outcome was inactive.
For `COP(N)(=O)SC` (stereo not given) the value was “inactive”; for `COC(=O)c1ccccc1C(=O)OC`, “inactive”; for `CC(Oc1ccc(Cl)cc1Cl)C(=O)O` (stereo not given), “inactive”.
